Laboratory results published in the supplement of paper PMC11732987, “Enantioselective OTUD7B fragment discovery through chemoproteomics screening and high-throughput optimisation” (Communications Chemistry, 2025).

Columns and labels:
ALG13 = target: T1, ALG13 (UniProt Q9NP73); test: log2 ratio of Biotin-Ahx-Ub-VS probe labelling (fragment/DMSO); higher = less target engagement (more negative = stronger competition), active = hit call of the paper (q ≤ 0.05, log2 ratio ≤ -1); settings: compound concentration: 200 uM; treatment time: 3 h
T1 sequence (whole entry): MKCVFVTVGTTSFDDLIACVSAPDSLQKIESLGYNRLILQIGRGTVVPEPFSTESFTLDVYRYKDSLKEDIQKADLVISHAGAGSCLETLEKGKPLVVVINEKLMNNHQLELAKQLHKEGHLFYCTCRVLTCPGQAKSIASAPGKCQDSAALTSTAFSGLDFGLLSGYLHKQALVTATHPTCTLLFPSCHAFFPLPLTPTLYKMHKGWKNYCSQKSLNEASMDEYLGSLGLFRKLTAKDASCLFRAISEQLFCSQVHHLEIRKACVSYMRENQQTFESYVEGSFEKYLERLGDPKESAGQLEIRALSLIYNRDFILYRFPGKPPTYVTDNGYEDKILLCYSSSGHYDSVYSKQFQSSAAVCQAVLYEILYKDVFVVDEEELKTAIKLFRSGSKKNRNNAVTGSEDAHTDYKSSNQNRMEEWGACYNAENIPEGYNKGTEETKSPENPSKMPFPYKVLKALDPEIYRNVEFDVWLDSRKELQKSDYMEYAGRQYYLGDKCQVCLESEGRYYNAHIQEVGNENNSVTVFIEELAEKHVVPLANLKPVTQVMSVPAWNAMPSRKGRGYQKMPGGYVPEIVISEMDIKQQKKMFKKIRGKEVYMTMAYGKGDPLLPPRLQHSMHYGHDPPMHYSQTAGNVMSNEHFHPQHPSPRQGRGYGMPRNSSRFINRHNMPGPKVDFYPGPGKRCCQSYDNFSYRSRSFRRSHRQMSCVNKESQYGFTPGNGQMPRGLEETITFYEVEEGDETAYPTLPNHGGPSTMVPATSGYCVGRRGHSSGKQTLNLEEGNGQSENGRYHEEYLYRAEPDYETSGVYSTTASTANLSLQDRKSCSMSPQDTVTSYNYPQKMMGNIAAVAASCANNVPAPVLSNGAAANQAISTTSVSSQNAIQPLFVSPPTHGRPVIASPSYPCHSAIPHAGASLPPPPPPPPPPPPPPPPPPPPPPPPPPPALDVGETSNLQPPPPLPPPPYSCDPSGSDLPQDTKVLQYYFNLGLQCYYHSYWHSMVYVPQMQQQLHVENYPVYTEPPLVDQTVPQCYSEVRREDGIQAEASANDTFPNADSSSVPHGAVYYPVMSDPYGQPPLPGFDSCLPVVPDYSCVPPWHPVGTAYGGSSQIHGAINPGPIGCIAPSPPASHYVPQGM
Procedure, shortened: (§1)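 HEK293T lysate, 495 µg per sample in Tris/CHAPS/IGEPAL buffer with protease inhibitors, was treated in triplicate with fragment at 200 µM or vehicle for 3 h and then with Biotin-Ahx-Ub-VS at 0.5 µM final for 1 h. Labelled DUBs were NeutrAvidin-enriched, digested with LysC and trypsin, and run by diaPASEF LC-MS/MS. Spectronaut label-free quantities were global-median-normalised, and values are average log2 fragment/vehicle ratios by unpaired t-test on proteins with ≥2 unique peptides.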

ATXN3 = ATXN3 (UniProt P54252); test: as above; settings: compound concentration: 200 uM; treatment time: 3 h
Sequence of ATXN3 (P54252 whole entry): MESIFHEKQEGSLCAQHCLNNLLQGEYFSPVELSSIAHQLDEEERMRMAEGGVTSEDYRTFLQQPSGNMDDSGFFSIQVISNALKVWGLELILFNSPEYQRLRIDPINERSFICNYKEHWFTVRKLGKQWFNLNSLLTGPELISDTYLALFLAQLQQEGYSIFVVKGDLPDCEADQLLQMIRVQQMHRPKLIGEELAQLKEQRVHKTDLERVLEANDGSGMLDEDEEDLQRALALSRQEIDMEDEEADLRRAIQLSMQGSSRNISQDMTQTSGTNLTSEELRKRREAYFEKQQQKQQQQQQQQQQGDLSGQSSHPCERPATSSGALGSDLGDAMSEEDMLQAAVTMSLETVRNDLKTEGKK
Procedure, shortened: as §1

BAP1 = target: T2, BAP1 (UniProt Q92560); test: as above; settings: compound concentration: 200 uM; treatment time: 3 h
T2 sequence (whole entry): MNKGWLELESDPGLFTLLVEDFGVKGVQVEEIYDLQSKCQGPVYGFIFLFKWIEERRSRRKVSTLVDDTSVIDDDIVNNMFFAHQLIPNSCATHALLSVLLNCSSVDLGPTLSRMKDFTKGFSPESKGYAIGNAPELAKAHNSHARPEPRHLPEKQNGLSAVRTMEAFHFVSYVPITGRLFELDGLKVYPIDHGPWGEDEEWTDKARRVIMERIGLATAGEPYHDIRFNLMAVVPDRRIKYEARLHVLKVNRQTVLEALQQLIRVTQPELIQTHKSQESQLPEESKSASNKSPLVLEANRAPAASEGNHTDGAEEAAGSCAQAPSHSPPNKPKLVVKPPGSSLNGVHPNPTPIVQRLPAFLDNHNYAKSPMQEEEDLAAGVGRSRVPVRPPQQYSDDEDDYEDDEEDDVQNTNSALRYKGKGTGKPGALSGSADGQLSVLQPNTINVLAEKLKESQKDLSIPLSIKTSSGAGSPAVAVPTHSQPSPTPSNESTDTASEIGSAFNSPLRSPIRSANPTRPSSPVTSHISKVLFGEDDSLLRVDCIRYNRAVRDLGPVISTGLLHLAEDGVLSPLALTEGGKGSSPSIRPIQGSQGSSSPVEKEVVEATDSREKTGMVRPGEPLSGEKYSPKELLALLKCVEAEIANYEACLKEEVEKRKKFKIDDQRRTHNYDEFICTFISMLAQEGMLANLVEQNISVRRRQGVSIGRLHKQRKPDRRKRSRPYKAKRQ
Procedure, shortened: as §1

EIF3F = EIF3F (UniProt O00303); test: as above; settings: compound concentration: 200 uM; treatment time: 3 h
Sequence of EIF3F (O00303 whole entry): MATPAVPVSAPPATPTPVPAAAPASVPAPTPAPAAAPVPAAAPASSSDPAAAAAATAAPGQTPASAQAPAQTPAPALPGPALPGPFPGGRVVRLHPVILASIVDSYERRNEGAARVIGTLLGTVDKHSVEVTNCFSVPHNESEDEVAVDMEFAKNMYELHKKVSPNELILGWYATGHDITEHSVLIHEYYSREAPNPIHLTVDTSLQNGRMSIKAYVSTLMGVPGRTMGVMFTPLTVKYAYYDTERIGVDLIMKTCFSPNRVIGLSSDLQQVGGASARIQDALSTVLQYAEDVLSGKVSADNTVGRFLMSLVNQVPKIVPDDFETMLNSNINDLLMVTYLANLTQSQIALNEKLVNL
Procedure, shortened: as §1

EIF3H = EIF3H (UniProt O15372); test: as above; settings: compound concentration: 200 uM; treatment time: 3 h
Sequence of EIF3H (O15372 whole entry): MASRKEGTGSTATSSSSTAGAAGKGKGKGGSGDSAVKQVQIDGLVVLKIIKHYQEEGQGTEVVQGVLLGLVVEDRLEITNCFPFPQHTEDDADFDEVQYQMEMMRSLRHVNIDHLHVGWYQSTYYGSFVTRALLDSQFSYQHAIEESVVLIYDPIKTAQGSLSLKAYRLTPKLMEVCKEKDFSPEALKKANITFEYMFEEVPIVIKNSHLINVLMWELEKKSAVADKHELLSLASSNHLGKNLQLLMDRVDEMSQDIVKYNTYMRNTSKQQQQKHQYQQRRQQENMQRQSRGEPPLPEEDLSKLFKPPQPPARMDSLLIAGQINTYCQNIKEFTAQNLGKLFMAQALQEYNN
Procedure, shortened: as §1

FAM105A = target: T3, FAM105A (UniProt Q9NUU6); test: as above; settings: compound concentration: 200 uM; treatment time: 3 h
T3 sequence (whole entry): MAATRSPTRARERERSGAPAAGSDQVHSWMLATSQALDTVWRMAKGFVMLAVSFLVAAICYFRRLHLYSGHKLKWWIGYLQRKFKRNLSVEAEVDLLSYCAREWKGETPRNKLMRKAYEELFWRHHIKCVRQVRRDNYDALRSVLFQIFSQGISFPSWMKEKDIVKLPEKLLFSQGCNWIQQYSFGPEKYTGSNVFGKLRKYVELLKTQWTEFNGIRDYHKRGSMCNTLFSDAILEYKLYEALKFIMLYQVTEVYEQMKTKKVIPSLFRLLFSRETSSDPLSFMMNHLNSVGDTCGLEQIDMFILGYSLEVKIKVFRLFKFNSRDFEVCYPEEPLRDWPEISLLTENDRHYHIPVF
Procedure, shortened: as §1

OTUB1 = OTUB1 (UniProt Q96FW1); test: as above; settings: compound concentration: 200 uM; treatment time: 3 h
Sequence of OTUB1 (Q96FW1 whole entry): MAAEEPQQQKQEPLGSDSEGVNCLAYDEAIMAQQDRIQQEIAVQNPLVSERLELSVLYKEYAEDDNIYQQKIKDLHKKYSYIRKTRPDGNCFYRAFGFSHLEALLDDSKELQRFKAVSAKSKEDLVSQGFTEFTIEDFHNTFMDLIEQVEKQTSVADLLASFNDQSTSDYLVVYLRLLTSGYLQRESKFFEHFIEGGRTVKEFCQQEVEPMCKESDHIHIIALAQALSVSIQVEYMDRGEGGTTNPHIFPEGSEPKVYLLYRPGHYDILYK
Procedure, shortened: as §1

OTUD4 = target: T4, OTUD4 (UniProt Q01804); test: as above; settings: compound concentration: 200 uM; treatment time: 3 h
T4 sequence (whole entry): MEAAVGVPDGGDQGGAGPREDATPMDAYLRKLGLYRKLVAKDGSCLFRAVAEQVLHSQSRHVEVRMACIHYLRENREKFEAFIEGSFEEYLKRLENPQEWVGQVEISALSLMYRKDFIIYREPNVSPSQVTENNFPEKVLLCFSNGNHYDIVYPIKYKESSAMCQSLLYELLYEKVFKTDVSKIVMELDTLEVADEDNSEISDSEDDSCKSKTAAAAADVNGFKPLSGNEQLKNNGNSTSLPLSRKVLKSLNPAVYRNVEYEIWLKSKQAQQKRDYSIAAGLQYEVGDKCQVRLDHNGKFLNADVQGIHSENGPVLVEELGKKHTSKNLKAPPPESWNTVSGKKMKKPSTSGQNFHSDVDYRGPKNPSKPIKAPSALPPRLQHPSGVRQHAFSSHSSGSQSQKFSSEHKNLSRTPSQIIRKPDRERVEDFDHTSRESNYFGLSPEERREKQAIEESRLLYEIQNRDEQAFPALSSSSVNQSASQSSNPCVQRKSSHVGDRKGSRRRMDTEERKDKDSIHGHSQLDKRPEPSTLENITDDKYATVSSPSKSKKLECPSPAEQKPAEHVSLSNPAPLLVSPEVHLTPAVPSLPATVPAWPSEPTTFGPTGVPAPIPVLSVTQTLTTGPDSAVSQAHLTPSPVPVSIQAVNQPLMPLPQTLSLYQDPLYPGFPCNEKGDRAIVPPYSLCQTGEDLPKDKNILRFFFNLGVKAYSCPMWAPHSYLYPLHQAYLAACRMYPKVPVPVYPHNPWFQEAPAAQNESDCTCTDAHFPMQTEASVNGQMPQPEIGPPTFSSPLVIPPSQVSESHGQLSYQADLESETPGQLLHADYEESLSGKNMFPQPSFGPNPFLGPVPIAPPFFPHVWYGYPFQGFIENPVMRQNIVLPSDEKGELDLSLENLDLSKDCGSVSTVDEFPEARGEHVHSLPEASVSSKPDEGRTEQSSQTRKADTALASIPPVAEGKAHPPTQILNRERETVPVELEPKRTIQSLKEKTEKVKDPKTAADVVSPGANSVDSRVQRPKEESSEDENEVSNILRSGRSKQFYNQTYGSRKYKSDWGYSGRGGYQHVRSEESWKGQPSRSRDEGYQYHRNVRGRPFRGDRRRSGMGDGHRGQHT
Procedure, shortened: as §1

OTUD5 = target: T5, OTUD5 (UniProt Q96G74); test: as above; settings: compound concentration: 200 uM; treatment time: 3 h
T5 sequence (whole entry): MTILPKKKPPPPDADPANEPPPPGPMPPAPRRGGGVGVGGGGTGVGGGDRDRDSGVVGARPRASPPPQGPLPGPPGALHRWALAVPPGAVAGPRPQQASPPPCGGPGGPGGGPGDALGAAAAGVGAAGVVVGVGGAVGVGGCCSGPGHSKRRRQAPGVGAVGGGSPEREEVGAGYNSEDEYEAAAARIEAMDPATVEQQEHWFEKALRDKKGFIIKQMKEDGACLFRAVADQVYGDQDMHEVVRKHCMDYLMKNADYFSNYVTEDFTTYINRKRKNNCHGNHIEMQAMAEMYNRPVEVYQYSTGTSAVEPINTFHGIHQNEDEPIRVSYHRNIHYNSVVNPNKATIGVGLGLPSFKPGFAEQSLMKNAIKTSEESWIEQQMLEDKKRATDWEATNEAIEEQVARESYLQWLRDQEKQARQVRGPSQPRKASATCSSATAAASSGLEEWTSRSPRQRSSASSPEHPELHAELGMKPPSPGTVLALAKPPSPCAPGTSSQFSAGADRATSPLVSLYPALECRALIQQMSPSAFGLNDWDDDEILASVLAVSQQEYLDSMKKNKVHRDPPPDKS
Procedure, shortened: as §1

USP38 = target: T6, USP38 (UniProt Q8NB14); test: log2 ratio of Biotin-Ahx-Ub-VS probe labelling (compound/DMSO); higher = less target engagement, active = hit call of the paper (q ≤ 0.05, log2 ratio ≤ -1); settings: treatment time: 3 h
T6 sequence (whole entry): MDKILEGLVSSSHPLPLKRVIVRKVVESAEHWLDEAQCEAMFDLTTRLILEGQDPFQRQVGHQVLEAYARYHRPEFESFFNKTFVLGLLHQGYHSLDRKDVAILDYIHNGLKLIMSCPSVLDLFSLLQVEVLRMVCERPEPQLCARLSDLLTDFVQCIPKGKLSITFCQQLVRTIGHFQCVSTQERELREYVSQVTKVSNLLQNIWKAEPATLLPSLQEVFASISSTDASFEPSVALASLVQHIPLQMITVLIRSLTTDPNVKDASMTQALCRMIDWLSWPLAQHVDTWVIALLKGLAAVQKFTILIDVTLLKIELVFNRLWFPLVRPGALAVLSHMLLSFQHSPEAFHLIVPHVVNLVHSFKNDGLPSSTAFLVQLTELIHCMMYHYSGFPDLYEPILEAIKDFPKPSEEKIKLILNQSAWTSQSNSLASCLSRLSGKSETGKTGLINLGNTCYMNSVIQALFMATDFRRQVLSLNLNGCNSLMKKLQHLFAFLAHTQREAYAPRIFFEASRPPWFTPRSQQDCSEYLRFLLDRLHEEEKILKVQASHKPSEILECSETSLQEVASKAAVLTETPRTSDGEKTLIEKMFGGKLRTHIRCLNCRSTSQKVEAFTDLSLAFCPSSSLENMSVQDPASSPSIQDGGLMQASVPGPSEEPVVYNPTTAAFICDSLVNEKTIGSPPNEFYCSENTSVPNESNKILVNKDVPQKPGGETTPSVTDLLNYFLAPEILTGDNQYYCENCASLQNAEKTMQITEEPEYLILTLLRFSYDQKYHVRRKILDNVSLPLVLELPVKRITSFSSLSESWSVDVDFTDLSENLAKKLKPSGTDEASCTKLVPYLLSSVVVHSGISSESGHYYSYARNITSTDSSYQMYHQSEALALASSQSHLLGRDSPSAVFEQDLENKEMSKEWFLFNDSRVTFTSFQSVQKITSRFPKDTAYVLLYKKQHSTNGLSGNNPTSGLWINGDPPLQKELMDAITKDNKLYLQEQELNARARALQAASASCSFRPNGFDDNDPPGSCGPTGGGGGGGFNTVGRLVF
Procedure, shortened: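 HEK293T lysate (495 µg per sample, in Tris/CHAPS/IGEPAL buffer with protease inhibitors) was treated in triplicate with compound over a concentration series or DMSO for 3 h, then with Biotin-Ahx-Ub-VS (0.5 µM final) for 1 h. Labelled DUBs were NeutrAvidin-enriched, digested with LysC and trypsin, and run by diaPASEF LC-MS/MS. Spectronaut label-free protein quantities were global-median-normalised. Values are average log2 ratios compound/DMSO from an unpaired t-test, using proteins with ≥2 unique peptides.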

Measured: log2 ratio of Biotin-Ahx-Ub-VS probe labelling

O=C(CCl)N1CCN2C(=O)CCC2C1 (stereo not drawn)
inactive: ALG13 0.0971 | ATXN3 -0.237 | BAP1 -0.591 | EIF3F 0.0885 | EIF3H -0.0249 | FAM105A 0.154 | OTUB1 -0.19 | OTUD4 -0.461 | OTUD5 -0.499

O=C(CCl)N[C@H]1CCCc2ccccc21
inactive: USP38; compound concentration: 0.78uM -0.147 | USP38; compound concentration: 1.56uM -0.192 | USP38; compound concentration: 3.13uM -0.169 | USP38; compound concentration: 6.25uM -0.0221 | USP38; compound concentration: 12.5uM -0.0585 | USP38; compound concentration: 25uM -0.166 | USP38; compound concentration: 50uM -0.069 | USP38; compound concentration: 100uM -0.102 | USP38; compound concentration: 200uM -0.211
